# Values of other authors, collected in PubChem BioAssay AID977611.
# Among all 3,900 compounds or so, about 3,900 (100%) were called active. Cut-off not given; nearly all actives show Kd up to about 4200 µM. So high a share suggests a set chosen from earlier hits. Some of the results follow. Where a SMILES comes first, the peptide text is derived from it. Non-standard residues stand in square brackets, D forms with d. Residues, ends and D or L forms follow the SMILES beside them. Orn(CH(NH2)2) = NC(N)NCCC[C@H](N)C(=O)O
# Assay: PubChem AID 977611
# Details: PDB protein-ligand complexes, literature Kd
compound,measurement,setting,value
O[C@@H]1[C@H](O)CO[C@](O)(CO[P+](O)(O)O)[C@H]1O,Kd,"protein: GLUCOKINASE REGULATORY PROTEIN, PDB entry 4bb9",1 µM (active)
O=C(NCCC1C=CCCC1)Nc1ccc2nnsc2c1 (configuration not stated),Kd,"protein: Protein arginine N-methyltransferase 3, PDB entry 3smq",9.5 µM (active)
OC[C@H]1O[C@@H](Oc2ccc([C@@H](c3ccc(O)c(Cl)c3)c3ccccc3S(O)(O)O)cc2Cl)[C@H](O)[C@@H](O)[C@H]1O,Kd,"protein: PA-I galactophilic lectin, PDB entry 4lk6",6.3 µM (active)
C/C(=C/C=C/C(C)=C/C(=O)O)Cc1cccc2ccc(C)cc12,Kd,"protein: Retinoic acid receptor RXR-alpha, PDB entry 4poj",0.008 µM (active)
NCc1ccc2occc2c1,Kd,"protein: CATIONIC TRYPSIN, PDB entry 4ab9",466 µM (active)
NC1C=CN([C@@H]2O[C@H](CNC(=O)c3c[nH]c4scc[n+]34)[C@@H](O)[C@H]2O)C(=O)N1 (some centres not stated),Kd,"protein: 2-C-methyl-D-erythritol 2,4-cyclodiphosphate synthase, PDB entry 3q8h",70 µM (active)
NC1C=CN([C@@H]2O[C@H](CO)[C@@H](O)[C@H]2O)C(=O)N1 (some centres not stated),Kd,"protein: Peptidyl-tRNA hydrolase, PDB entry 4jwk",0.00479 µM (active)
O=C(CCN1CCCCC1)N1CCc2[nH]c(=O)c3cc(F)ccc3c2C1,Kd,"protein: Putative ADP-ribosyltransferase Certhrax, PDB entry 4fxq",1.7 µM (active)
C[C@H]1CCC[C@H](C[C@H]2Cc3cc(O)cc(O)c3C(=O)O2)O1,Kd,"protein: Lysine--tRNA ligase, PDB entry 4pg3",0.014 µM (active)
CC[C@H](C)[C@H](NC(=O)[C@H](CO)NC(=O)[C@@H]1CCCN1C(=O)[C@H](C)N)C(=O)N[C@@H](CC(=O)O)C(=O)N[C@@H](CCCNC(N)N)C(=O)N[C@@H](CO)C(=O)N[C@H](C(=O)N[C@@H](CCCCN)C(=O)N1CCC[C@H]1C(=O)N1CCC[C@H]1C(=O)N[C@@H](CC(C)C)C(=O)O)[C@@H](C)O (H-APSID[Orn(CH(NH2)2)]STKPPL-OH),Kd,"protein: Grb2-related adaptor protein 2(C-terminal SH3 domain (SH3C) of Mona/Gads, PDB entry 1oeb",0.118 µM (active)
CC[C@H](C)[C@H](N)C(=O)N[C@@H](CCC(=O)O)C(=O)N[C@@H](CC(C)C)C(=O)N1CCC[C@H]1C(=O)N[C@@H](CCC(=O)O)C(=O)N[C@H](C(=O)N1CCC[C@H]1C(=O)N[C@@H](CO)C(=O)N[C@@H](CCC(=O)O)C(=O)N1CCC[C@H]1C(=O)N[C@@H](CC(C)C)C(=O)N1CCC[C@H]1C(=O)O)C(C)C (H-IELPEVPSEPLP-OH),Kd,"protein: Vacuolar protein sorting-associating protein 4A, PDB entry 2k3w",5.8 µM (active)
CC[C@H](C)[C@H](NC(=O)[C@@H](NC(=O)[C@H](CC(C)C)NC(=O)[C@H](C)NC(=O)[C@@H]1CCCN1C(=O)[C@H](CC(C)C)NC(=O)[C@@H](NC(=O)[C@@H]1CCCN1C(=O)[C@H](CCCCN)NC(=O)[C@H](CCCNC(N)N)NC(=O)[C@H](C)N)C(C)C)[C@@H](C)O)C(=O)N[C@@H](C)C(=O)O (H-A[Orn(CH(NH2)2)]KPVLPALTIA-OH),Kd,"protein: Mitogen-activated protein kinase 1 (R77A, E314A, I255G, C162S mutation), PDB entry 4h3q",8 µM (active)
CC[C@H](C)[C@H](NC(=O)[C@H](CC(C)C)NC(=O)[C@@H]1CCCN1C(=O)[C@@H]1CCCN1C(=O)[C@@H]1CCCN1C(=O)[C@H](CC(N)=O)NC(=O)[C@H](CO)NC(=O)[C@@H](NC(=O)[C@@H](N)[C@@H](C)O)[C@@H](C)CC)C(=O)N[C@@H](CO)C(=O)N[C@@H](CO)C(=O)N[C@@H](C)C(=O)N[C@@H](CCCCN)C(=O)O (H-TISNPPPLISSAK-OH),Kd,"protein: The MYND domain (NHR4) of ETO, PDB entry 2odd",109 µM (active)
H-ELPLVKI-OH,Kd,"protein: Chaperone protein DnaK, PDB entry 4ezz",6.4 µM (active)
CC[C@H](C)[C@H](NC(=O)[C@H](Cc1ccccc1)NC(=O)[C@H](CCCCN)NC(=O)CN)C(=O)N1CCC[C@H]1C(=O)N[C@@H](CO)C(=O)N[C@@H](CCCNC(N)N)C(=O)N1CCC[C@H]1C(=O)N[C@@H](C)C(=O)N1CCC[C@H]1C(=O)N[C@@H](CCCCN)C(=O)N1CCC[C@H]1C(=O)N1CCC[C@H]1C(=O)N[C@@H](CO)C(=O)N[C@@H](CO)C(=O)N[C@@H](C)C(=O)O (H-GKFIPS[Orn(CH(NH2)2)]PAPKPPSSA-OH),Kd,"protein: NAP1-binding protein 2, PDB entry 2lcs",0.2 µM (active)
CC[C@H](C)[C@H](NC(=O)[C@@H](NC(=O)[C@@H](N)CS)[C@@H](C)CC)C(=O)N[C@@H](CO)C(=O)N[C@@H](C)C(=O)N[C@@H](CCSC)C(=O)N1CCC[C@H]1C(=O)N[C@H](C(=O)N[C@@H](CCCCN)C(=O)N[C@@H](CO)C(=O)N[C@@H](CO)C(=O)N[C@@H](CCCNC(N)N)C(=O)N[C@@H](CCCCN)C(=O)N[C@@H](C)C(=O)N[C@@H](CCCCN)C(=O)N[C@@H](CCCCN)C(=O)N1CCC[C@H]1C(=O)N[C@@H](C)C(=O)N[C@@H](CCC(N)=O)C(=O)O)[C@@H](C)O (H-CIISAMPTKSS[Orn(CH(NH2)2)]KAKKPAQ-OH),Kd,"protein: DDEF1 SH3 domain, PDB entry 2rqu",23.6 µM (active)
H-KPAAVVAPI-OH,Kd,"protein: Ubiquitin ligase SIAH1, PDB entry 2a25",24 µM (active)
